Bioassay records deposited in PubChem by several laboratories.
MazF activator: activators of E. coli MazEF toxin-antitoxin RNase | P0AE70 | FAM/BHQ RNA-DNA oligo cleavage fluorescence, 5 h | activation, % at 20 µM | 0.32% of 350,000 active; in the data active = activation above about 50%
Target sequence (P0AE70 whole entry, looked up): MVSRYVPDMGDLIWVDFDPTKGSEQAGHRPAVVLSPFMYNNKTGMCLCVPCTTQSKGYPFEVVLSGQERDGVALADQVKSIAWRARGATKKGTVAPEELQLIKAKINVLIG
GDH-TPI counter: GDH-TPI coupled enzyme inhibition counter-screen; GDH-TPI coupled enzyme counterscreen, NADH absorbance; inhibition, % at 4.8 µM; 1.2% of 360,000 active; AID 588335;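 also: 0% = DMSO wells and 100% = wells lacking the enzyme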
Mtb bLac sens: beta-lactam sensitization of Mtb H37Rv; M. tuberculosis H37Rv growth with meropenem, percent inhibition; 0.27% of 330,000 active; inhibition, % at 25 µM; call rule not given here;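 also: growth measured after seven days incubation then overnight dye step; 0% = bacteria only wells and 100% = bacteria with antibiotic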
FBA Mtb inh: Mtb fructose-bisphosphate aldolase inhibition. AID 588726. inhibition, % at 1 µM. purified M. tuberculosis FBA, fluorescence read-out. P9WQA3. 2.3% of 360,000 active; in the data active = inhibition above about 27%;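 also: 0% = vehicle and 100% = reference inhibitor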
Target sequence (P9WQA3 whole entry, looked up): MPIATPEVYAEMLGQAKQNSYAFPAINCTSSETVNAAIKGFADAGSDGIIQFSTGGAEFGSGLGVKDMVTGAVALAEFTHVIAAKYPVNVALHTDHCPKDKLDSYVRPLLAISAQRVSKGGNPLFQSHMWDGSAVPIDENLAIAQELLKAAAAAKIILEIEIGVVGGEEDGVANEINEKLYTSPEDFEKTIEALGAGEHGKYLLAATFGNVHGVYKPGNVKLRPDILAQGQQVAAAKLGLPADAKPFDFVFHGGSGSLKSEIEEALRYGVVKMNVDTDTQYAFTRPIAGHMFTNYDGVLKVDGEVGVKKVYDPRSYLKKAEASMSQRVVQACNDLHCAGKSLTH
CCHFV vOTU inh: blocks the CCHF virus ovarian tumor domain protease. inhibition, % at 11.5 µM. 0.55% of 370,000 active. AID 651958. CCHFV vOTU protease, Pep-AMC fluorescence; also: 0% = vehicle wells with enzyme and 100% = no enzyme wells
Starred values were filed as active, the others as inactive; ? = inconclusive; nt = not tested or not shown; + = active, no number. Compounds with a hit are over-represented: about 4% of the library has one in this group of screens. Rule as the data show it, unless noted: active = inhibition above about 30%; inactive = the rest.

SMILES	MazF activator	GDH-TPI counter	Mtb bLac sens	FBA Mtb inh	CCHFV vOTU inh
CCCn1c(SCC(=O)Nc2nonc2C)nnc1-c1ccoc1C	0	-1	-2	+	7
CC1=CS/C(=C(/C#N)C(=O)N2CCCCC2)N1c1ccccc1	6	45*	-13	-2	11
CCc1cc(=O)oc2cc(OC(=O)c3ccco3)ccc12	-4	3	-19	+	-404
CC(C)(C)C(=O)c1c(N)[nH]c(C(=O)c2ccccc2)c1-c1ccc([N+](=O)[O-])cc1	nt	nt	nt	nt	10
Cc1c(N=Cc2c(O)n(CCc3ccc(F)cc3)c(=O)[nH]c2=O)c(=O)n(-c2ccccc2)n1C	4	36*	0	-4	10
COc1ccc(C(=O)Nc2nnc(S(=O)(=O)N3CCC(C)CC3)s2)cc1OC	-12	46*	1	4	15
Cc1ccc(C2=N/C(=C/N3CCOCC3)C(=O)O2)cc1	5	38*	-2	5	10
CCCC#Cc1ccc(CC[C@H]2O[C@H]3CC[C@H](CO)O[C@H]3C[C@H]2NC(=O)CN2CCOCC2)cc1	nt	nt	nt	nt	-1
CCOC(=O)/C=c1\s/c(=C\c2ccc3cc(OC)ccc3c2)c(=O)n1CC(=O)NCC1CCCO1 (stereo not given)	170*	-2	-5	6	8
COC(=O)c1nc(-c2ccccc2)oc1N1CCOCC1	0	1	-1	146*	-14
C=CCN1C(=O)[C@@H](CC(=O)NCc2ccccc2)[C@]2(C(=O)OC)CCCCC=C12	nt	nt	nt	nt	4
COc1ccc2c(CN(Cc3ccccc3)Cc3ccccc3)cc(=O)oc2c1	nt	nt	nt	7	2
COC(=O)[C@]12C[C@H](CC(=O)N3CCC(c4ccccc4)CC3)C(=O)N(Cc3cccc4ccccc34)C1=C[C@H](C(C)C)O[C@@H]2C1CC1	nt	nt	nt	nt	16
Cc1nn(-c2ccc(F)cc2)c(Cl)c1/C=N/NC(=O)c1ccc(O)cc1	7	8	62	0	10
COc1cc(N=C2C(=O)N3c4c(cccc42)C(C)=CC3(C)C)cc(OC)c1	1	4	1	7	4
CCc1cc2c(=O)c(-c3cnn(-c4ccccc4)c3)coc2c(CN2CCOCC2)c1O	-2	2	93	10	2
COc1ccc(-c2cc3nc(-c4ccccc4)cc(N4CCC5(CC4)OCCO5)n3n2)cc1	-7	14	7	28*	-7
Nc1ccc2nc(-c3cc(Cl)c(N)c(Cl)c3)[nH]c2c1	7	35*	-4	25	-22
CCOC(=O)CSc1nnc(CSc2nc(C)cc(C)n2)n1Cc1ccco1	74*	4	-3	7	-14
Cc1nnc(SCC(=O)N/N=C/c2cc(Cl)c(O)c(Cl)c2)s1	-1	35*	-4	-4	4
O=C(N[C@@H]1C[C@@H]2O[C@@H](CO)CC[C@@H]2O[C@@H]1CCc1ccc(-c2cccnc2)cc1)c1cccc(F)c1	nt	nt	nt	nt	6
Cc1ccc(C(=O)Nc2nnc(S(=O)(=O)N3CCC(C)CC3)s2)cc1	-7	-3	3	1	10
Cc1c[nH]c2cccc(-c3ccc4c(c3)OCO4)c12	nt	nt	nt	nt	-1
CC(=O)N1C(=O)C(=C2C=C(C)OC(C)=C2)c2ccccc21	+	7	-2	-3	-13
CCn1c(=O)c(=O)[nH]c2cc(C(=O)NC3CC3)ccc21	4	11	8	2	-8
SMILES	MazF activator	GDH-TPI counter	Mtb bLac sens	FBA Mtb inh	CCHFV vOTU inh
C=CCN1C(c2ccccc2)=CS/C1=C(\C#N)c1nnc2n1CCCCC2	5	17	-5	-6	17
COc1ccc2nc(SCC(=O)N3CC(=O)Nc4ccccc43)c(C#N)cc2c1	58*	3	-2	10	9
c1ccc(-c2nc3ccccc3[nH]2)cc1	-18	4	3	11	-3
Oc1[nH]c2ccccc2c1N=Nc1ccccc1	158*	0	-7	-14	1
Cc1ccc(Nc2c(-c3ccco3)nc3ccccn23)cc1	3	22	2	121*	-71
O=C(COc1ccc2c3c(c(=O)oc2c1)CCC3)N1C[C@H]2C[C@@H](C1)c1cccc(=O)n1C2	15	15	-4	13	3
CN(C)c1ccc(/C=N/NC(=O)c2ccc3c(c2)OCO3)cc1	4	42*	-2	5	21
O=S(=O)(c1ccc(NC(=S)N/N=C/c2ccc(O)c(O)c2)cc1)N1CCOCC1	9	37*	-6	-5	0
CC(=C1N=C(c2ccccc2)OC1=O)c1cccs1	nt	nt	nt	nt	-6
COc1cc(/C=C2/C(=O)ON=C2c2ccccc2)ccc1O	-109	37*	8	-1	-2
N#Cc1nc(-c2cccs2)oc1NCCc1ccccc1	3	15	86	+	-200
O=c1oc2c(CN3CCOCC3)c(O)c(Cl)cc2c2c1CCCC2	9	19	2	+	-201
CC1(C)Cc2c(c(N3CCCC3)nc3sc4c(N5CCN(CCO)CC5)ncnc4c23)CO1	-11	33*	14	10	-1
CC1(C)CC(=O)C=C(Nc2ccccc2NC(=O)c2ccc(F)cc2F)C1	nt	nt	nt	nt	-2
COC(=O)[C@H](C(C)C)N1Cc2nnn(Cc3ccc(C)cc3)c2-c2ccccc2S1(=O)=O	nt	nt	nt	nt	7
CC(C)(C)OC(=O)NCCc1ccccc1/C=C/S(=O)(=O)NCc1ccccc1	nt	nt	nt	nt	4
O=S(=O)(Nc1ncccn1)c1ccc(Nc2ncnc3ccccc23)cc1	-3	49*	20	-1	0
O=C(O)CCC(=O)N1N=C(c2ccccc2)CC1c1ccc(Br)cc1 (stereo not given)	-20	9	0	-1	-10
CCOn1c(=O)c(-c2cc3ccccc3o2)[n+]([O-])c2ccccc21	741*	4	-4	0	nt
COc1ccc(-c2cccc3[nH]c4c(c23)CCN2C(=O)[C@H]3[C@H](C)ON(C)[C@H]3C[C@@H]42)cc1	nt	nt	nt	nt	-46
CS(=O)(=O)Nc1ccc(C(=O)Nc2ccc(S(=O)(=O)Nc3nccs3)cc2)cc1	2	10	3	-1	20
CCOC(=O)c1nnc(-c2cccs2)nc1Oc1ccccc1C(=O)OC	0	20	-5	-1	16
CC(OC(=O)/C(C#N)=C/c1ccco1)C(=O)N(C)c1ccccc1 (stereo not given)	-9	32*	-6	-5	4
COc1ccc2c(c1)CNC2CS(=O)(=O)NCCc1ccccc1 (stereo not given)	nt	nt	nt	nt	0
COC(=O)[C@]12CCCCC=C1N(Cc1ccc(OC)cc1)C(=O)[C@@H]2CC(=O)NCCCN1CCCC1=O	nt	nt	nt	nt	-1
SMILES	MazF activator	GDH-TPI counter	Mtb bLac sens	FBA Mtb inh	CCHFV vOTU inh
CN(C(=O)c1cn(C)c2ccccc12)c1ccc(Oc2cccnc2)cc1	nt	nt	nt	nt	1
Cc1ccc(S(=O)(=O)N(CC(=O)NC2CCC(C)CC2)c2cc(C)cc(C)c2)cc1 (stereo not given)	nt	nt	nt	nt	-2
COc1ccc(Nc2c3ccccc3nc3ccccc23)cc1	18	7	8	10	-13
COc1cc(/C=N/N=C/c2cc(OC)c(O)c(OC)c2)cc(OC)c1O	-42	35*	-1	-4	13
COCCN(CCOC)C(=O)c1cc2c(=O)n3ccccc3nc2s1	7	32*	0	+	-53
N#C/C(=C\c1ccc(OCc2ccc(C(=O)O)cc2)cc1)C(=O)NCc1ccccc1	-8	36*	-1	0	3
CCOC(=O)CNC(=O)N(CCOC)CC1CCCN(C2Cc3ccccc3C2)C1 (stereo not given)	7	-8	5	+	5
O=C(O)c1ccc(-c2nc(-c3ccc(Cl)cc3)cs2)cc1	-19	2	nt	2	3
